T1: RBFOX1 RRM (Homo sapiens, UniProt Q9NWB1 109-208)
T1 sequence: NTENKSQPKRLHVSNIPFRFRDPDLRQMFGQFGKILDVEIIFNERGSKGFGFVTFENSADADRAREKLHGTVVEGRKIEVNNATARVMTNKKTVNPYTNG

B1: AACCACA (DNA:RNA)
RNA: GGGAGACCGGAAUUCAGAUUGUCCAACCACAUUAAAUCCCGUCGUAGCCACCA
DNA 1: CAATCTGAATTCCGGTCTCCC
DNA 2: TGGTGGCTACGACGGGATT
B2: ACAUAGU (DNA:RNA)
RNA: B1 RNA with A26C, C27A, C28U, C30G, A31U
DNA 1: CAATCTGAATTCCGGTCTCCC
DNA 2: TGGTGGCTACGACGGGATT
B3: CGCCAUA (DNA:RNA)
RNA: B1 RNA with A25C, A26G, C30U
DNA 1: CAATCTGAATTCCGGTCTCCC
DNA 2: TGGTGGCTACGACGGGATT
B4: AUUUUUA (DNA:RNA)
RNA: B1 RNA with A26U, C27U, C28U, A29U, C30U
DNA 1: CAATCTGAATTCCGGTCTCCC
DNA 2: TGGTGGCTACGACGGGATT
B5: UGUUCCG (DNA:RNA)
RNA: B1 RNA with A25U, A26G, C27U, C28U, A29C, A31G
DNA 1: CAATCTGAATTCCGGTCTCCC
DNA 2: TGGTGGCTACGACGGGATT
B6: GCACGUA (DNA:RNA)
RNA: B1 RNA with A25G, A26C, C27A, A29G, C30U
DNA 1: CAATCTGAATTCCGGTCTCCC
DNA 2: TGGTGGCTACGACGGGATT
B7: UCGCACC (DNA:RNA)
RNA: B1 RNA with A25U, A26C, C27G, A31C
DNA 1: CAATCTGAATTCCGGTCTCCC
DNA 2: TGGTGGCTACGACGGGATT
B8: GCACGUG (DNA:RNA)
RNA: B1 RNA with A25G, A26C, C27A, A29G, C30U, A31G
DNA 1: CAATCTGAATTCCGGTCTCCC
DNA 2: TGGTGGCTACGACGGGATT
B9: GCACGAU (DNA:RNA)
RNA: B1 RNA with A25G, A26C, C27A, A29G, C30A, A31U
DNA 1: CAATCTGAATTCCGGTCTCCC
DNA 2: TGGTGGCTACGACGGGATT
B10: UCGUCCG (DNA:RNA)
RNA: B1 RNA with A25U, A26C, C27G, C28U, A29C, A31G
DNA 1: CAATCTGAATTCCGGTCTCCC
DNA 2: TGGTGGCTACGACGGGATT
B11: GCACACG (DNA:RNA)
RNA: B1 RNA with A25G, A26C, C27A, A31G
DNA 1: CAATCTGAATTCCGGTCTCCC
DNA 2: TGGTGGCTACGACGGGATT
B12: UCGCACG (DNA:RNA)
RNA: B1 RNA with A25U, A26C, C27G, A31G
DNA 1: CAATCTGAATTCCGGTCTCCC
DNA 2: TGGTGGCTACGACGGGATT
B13: GCACGAG (DNA:RNA)
RNA: B1 RNA with A25G, A26C, C27A, A29G, C30A, A31G
DNA 1: CAATCTGAATTCCGGTCTCCC
DNA 2: TGGTGGCTACGACGGGATT
B14: GCACGAA (DNA:RNA)
RNA: B1 RNA with A25G, A26C, C27A, A29G, C30A
DNA 1: CAATCTGAATTCCGGTCTCCC
DNA 2: TGGTGGCTACGACGGGATT
B15: CGCACCG (DNA:RNA)
RNA: B1 RNA with A25C, A26G, C28A, A29C, A31G
DNA 1: CAATCTGAATTCCGGTCTCCC
DNA 2: TGGTGGCTACGACGGGATT
B16: CCGCACG (DNA:RNA)
RNA: B1 RNA with A25C, A26C, C27G, A31G
DNA 1: CAATCTGAATTCCGGTCTCCC
DNA 2: TGGTGGCTACGACGGGATT
B17: ACGCACG (DNA:RNA)
RNA: B1 RNA with A26C, C27G, A31G
DNA 1: CAATCTGAATTCCGGTCTCCC
DNA 2: TGGTGGCTACGACGGGATT

Residue numbers refer to the chain shown, from its start. Whole data set: some 16,000 sequences, median “ka relative to ugcaugu” near 0.0091, cut for the highest 2% near 0.032. Shown is part of a subset that was picked to be rich in the highest values.

The experiment has as its target T1, RBFOX1 RRM. Put plainly: EMSA; HiTS-Eq, 1 nM pool, 10 min; buffer printed only for the single-RNA assays: 10 mM Tris pH 7.5, 150 mM NaCl, 3.4 mM EDTA, 0.001% NP-40, 30 C. Conditions: tags: His6 N-terminal (pET28a); label: 5' 32P. The method in brief:
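Purified RbFox RRM (wild type or mutant) was equilibrated for 10 min in 50 µL with 1 nM of a 5′-radiolabelled pool of RNA with 7 randomized nucleotides, its flanks annealed to DNA oligonucleotides, across increasing protein concentrations. Free RNA was separated by 8% native PAGE, excised, reverse-transcribed, PCR-barcoded and sequenced on an Illumina HiSeq 2500. Relative association constants came from read-count changes of each variant against the control reaction, normalised to the cognate motif.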
(A gel shift assay detects complexes by their altered migration in electrophoresis.)
B1: the binding signal is 0.00121 KA relative to UGCAUGU.
Turning to B2, the binding signal was 0.00187 KA relative to UGCAUGU.
The result for B3 reads 0.00265 KA relative to UGCAUGU; that for B4, 0.00169 KA relative to UGCAUGU.
B5: the binding signal is 0.0186 KA relative to UGCAUGU.
As for B6, the binding signal is 0.0281 KA relative to UGCAUGU.
The result for B7 reads 0.0108 KA relative to UGCAUGU; that for B8, 0.0821 KA relative to UGCAUGU.
The result for B9 reads 0.0227 KA relative to UGCAUGU; that for B10, 0.016 KA relative to UGCAUGU.
The result for B11 reads 0.00843 KA relative to UGCAUGU; that for B12, 0.0586 KA relative to UGCAUGU.
In the case of B13, the binding signal is 0.0362 KA relative to UGCAUGU.
The result for B14 reads 0.0197 KA relative to UGCAUGU.
The result for B15 reads 0.00744 KA relative to UGCAUGU; that for B16, 0.0481 KA relative to UGCAUGU.
The result for B17 reads 0.0314 KA relative to UGCAUGU.

Source of the values: PMC9911399, “Two distinct binding modes provide the RNA-binding protein RbFox with extraordinary sequence specificity”.
